# PubChem BioAssay (EPA / NIEHS)
# Records with an inconclusive call do not appear. The source made the active and inactive calls. The calls were made as follows: active = hit-call score of the fitted dose curve at least 0.9, where 1 is the maximum; inconclusive = response in the unintended direction; inactive = score below 0.9.
# Read-out: organic anion transporter (SLCO1B1), SLCO1B1 (gene 10599)
# Assay: CLD_SLCO1B1_24hr: CellzDirect (CLD) Gene Expression Assay for organic anion transporter (SLCO1B1) at 24 hours (AID 2283690)
# Outline: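 SLCO1B1 mRNA induction read at 24 h by quantitative nuclease protection assay (chemiluminescence), analyzed against DMSO baseline. Human hepatocyte cultures from separate donors received fresh dosing solutions daily; vehicle 0.2% DMSO; cytotoxicity flagged by phase-contrast morphology.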
# Glyceraldehyde-3-phosphate dehydrogenase (Homo sapiens), sequence (P04406 whole entry, looked up): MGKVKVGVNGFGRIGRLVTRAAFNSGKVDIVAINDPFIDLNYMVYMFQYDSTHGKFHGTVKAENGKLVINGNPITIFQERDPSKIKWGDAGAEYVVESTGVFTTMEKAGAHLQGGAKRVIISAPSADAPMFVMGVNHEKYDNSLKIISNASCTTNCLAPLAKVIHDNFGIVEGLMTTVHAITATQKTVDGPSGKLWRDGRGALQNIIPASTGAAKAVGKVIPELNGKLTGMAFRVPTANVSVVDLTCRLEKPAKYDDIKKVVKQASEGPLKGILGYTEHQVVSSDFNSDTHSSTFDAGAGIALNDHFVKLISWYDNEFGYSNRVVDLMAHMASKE
row,Compound,outcome
1,CCSC(=O)N(CC)C1CCCCC1,inactive
2,Cc1ccccc1CO[C@@H]1C[C@@]2(C(C)C)CC[C@]1(C)O2,inactive
3,CN(C)c1nc(=O)n(C2CCCCC2)c(=O)n1C,inactive
4,CCC(C)(CC)c1cc(NC(=O)c2c(OC)cccc2OC)on1,inactive

# Read-out: Glyceraldehyde-3-phosphate dehydrogenase (Homo sapiens) (UniProt P04406)
# Assay: CLD_GAPDH_24hr: CellzDirect (CLD) Gene Expression Assay for Baseline Control (Glyceraldehyde 3-phosphate dehydrogenase) at 24 hours (AID 2283692)
# Outline: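 GAPDH baseline-control readout: qNPA chemiluminescent mRNA signal in human primary hepatocytes harvested 24 h after daily dosing, normalised to 0.2% DMSO with positive fitting direction; cytotoxicity annotated by phase-contrast morphology.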
row,Compound,outcome
1,CCSC(=O)N(CC)C1CCCCC1,inactive
2,CCNc1nc(NC(C)C)nc(SC)n1,inactive
3,CN(C)c1nc(=O)n(C2CCCCC2)c(=O)n1C,inactive

# Read-out: sulfotransferase (SULT2A), SULT2A1 (gene 6822)
# Assay: CLD_SULT2A_24hr: CellzDirect (CLD) Gene Expression Assay for sulfotransferase (SULT2A) at 24 hours (AID 2283694)
# Outline: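 mRNA is measured by qNPA: probe hybridisation, S1 nuclease digestion, chemiluminescence, in lysates from human primary hepatocytes harvested 24 h after daily dosing. Vehicle was 0.2% DMSO. Phase-contrast microscopy flagged cytotoxicity (yes/no).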
row,Compound,outcome
1,Cc1ccccc1CO[C@@H]1C[C@@]2(C(C)C)CC[C@]1(C)O2,inactive
2,CCNc1nc(NC(C)C)nc(SC)n1,inactive
3,CN(C)c1nc(=O)n(C2CCCCC2)c(=O)n1C,inactive
4,CCC(C)(CC)c1cc(NC(=O)c2c(OC)cccc2OC)on1,inactive

# Read-out: ABC Transporter (ABCB1), ABCB1 (gene 5243)
# Assay: CLD_ABCB1_48hr: CellzDirect (CLD) Gene Expression Assay for ABC Transporter (ABCB1) at 48 hours (AID 2283695)
# Outline: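 ABCB1 mRNA was measured by quantitative nuclease protection assay (chemiluminescence) 48 h after dosing. Human hepatocyte cultures from two separate donors received fresh dosing solutions daily for two days, with 0.2% DMSO as vehicle. Positive-direction fit against DMSO.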
row,Compound,outcome
1,CCSC(=O)N(CC)C1CCCCC1,inactive
2,Cc1ccccc1CO[C@@H]1C[C@@]2(C(C)C)CC[C@]1(C)O2,inactive
3,CCNc1nc(NC(C)C)nc(SC)n1,inactive
4,CCC(C)(CC)c1cc(NC(=O)c2c(OC)cccc2OC)on1,inactive
